The supplement of paper PMC6555819

Tested on: PPARg DBDmut:RXRa IVT, anti-PPARg (DBD mutation: PPARg1 K132A/R137A, NR concentration 270 nM, RXRa partner concentration 90 nM)
Experiment: PBM binding z-score (relative to random genomic background probes); higher = stronger binding; sequences stand for … in GC…GCGATTGACAGCGTAGAATGAAGG
Outline: (§1)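 The probes on custom Agilent 4×180K protein-binding microarrays were double-stranded, with 34-nt variable regions bearing direct-repeat seeds, single-nucleotide variants, half-site ablations and random human genomic background sequences. Incubation lasted 1 h with ligand-free nuclear receptor dimers in PBS pH 7.4, 2% milk, 0.02% Triton X-100, 1 mM DTT, 0.2 mg/mL BSA and 0.4 mg/ml salmon testes DNA. Antibodies against each partner (one per run) detected bound dimers, and fluorescence scans were regression-normalized. Binding z-scores take the random background probes as reference.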

Sequence	PBM binding z-score
AATACAGGGCCACTAGGCCAGAGTAGGTACGAAT	0.705
TCTTGTAAATCAGCAGGTTAAGAAAGCTGGCCAA	-0.435
ACTATTAGTTGACTTAGGGCAACCGTTACGACGC	1.12
CAAACTAGGTCCCGAAAGGTCAAAGTCGAATGAC	0.419
CGTCCACGGTCAGCAGGTCAGTGAAAGCGACGTG	-0.923
ATCGAAAGGTCGGAGGTGAGTATACCCACCCGAA	1.11
GCTTACGGGTCAAAGGTTATTGCATGAATAGAAT	2.15
ATTCGGAGGACAAAGGTCAGAGCTACGCCAGTGA	0.302
GGTAGCAGGCCATTTGGGTCACTCAATGACGGGC	-0.125
GATACAGGGTCAGCTCGAGGCCAGAGTATGGAAA	-0.23
GCTTGTAGATCAAGGTTAAGATAGACTAAGCTAA	0.0148
ACTATTAGATGAGACGAGGGCAACCGATAGGTTG	1.15
AATACAGGGTCAACGTAGGCCAGAGTACGCACAG	1.64
GCATGTAGGTAATACAAGGTGAAAGTCCGATTGT	0.0664
TCTATTAGTTGACGGGCAACCGACGAGTCCGTTT	0.163
GCTTTTAGATCAAGGTTAAGAAAGACTAAGCTAA	0.785
TCGAGTAGGTTACCAATGGGGCATTCTGCTTTCT	-0.301
CCTAGCGGGCCAGGGTCACTCAAGCATTTCGCTT	-1.58
GCTTGTAGATCAAGGATAAGAAAGACTAAGCTAA	-0.469
ATATGTAGGTTAAGGGTCATCCAGGTTGGTTCGC	4.43

Sequence	PBM binding z-score
ACAGACAGGTGAGTGAAGGTAACTCACCTGGACG	0.307
CGAACTAGGTCAGAACAGGTCAGTGAAGGATGAT	1.14
TCCATTAGTTGAAGGGCAACCGACGAGTCCGTTT	0.0905
CCTAGTTCGTCAAGGTCACACACGCTATAGGTAC	1
CCTATTAGTTGACCACAAGGGCAACCGAAGCTCG	0.619
CCTATTAGTTGACCATAAGGGCAACCGCAGCTCG	0.402
TCTGCTAGGTCAGTTGGTAAGCTAACGAGCTGCC	-0.0986
GCAGACAGGTGAAACGCAGGTAACTCAAGGTGGC	-0.233
CCTCGGAGGACAACAGGCGGTCAGAGCTGCCAGA	-1.43
TCTTGTAGATCAAAAGAGGTTAAGAAAGTGCGCT	0.0222
CCTACTGGGCCAAAAAGGTCATTGAAGCCGATAA	-0.352
CAAACTAGGTCACGGAAGGTCAAAGTCGAATGAC	6.9
AGAATGAGGTTGTACGTAGATCAGGGAAGAAAGT	0.8
GTATCAAGGTGAATAGGTCGTTGATGAGTAGGCG	1.21
AGAACGAGGGCACGCTGAGATGATAGCAGAGTAG	0.615
AGTCAAAGTTCATCTAGATAACGTAAGATATGCT	1.25
CGAACTAGGTCAGAACAGGAGAGTGAAGGATGAT	1.13
CAAACTAGGTGACCGGAAGGTCAAAGTCCGCATG	2.87
ACAGACAGGTGAGTGAAGGAAACTCAGCTGGACG	-0.163
ATCCCAAGGTGATCGTGAGGTCGTTGATACTAAC	0.328

Tested on: PPARg DBDmut IVT, anti-PPARg (DBD mutation: PPARg1 K132A/R137A, NR concentration 270 nM)
Experiment: as above
Outline: as §1

Sequence	PBM binding z-score
AATACAGGGCCACTAGGCCAGAGTAGGTACGAAT	0.0878
TCTTGTAAATCAGCAGGTTAAGAAAGCTGGCCAA	-0.222
ACTATTAGTTGACTTAGGGCAACCGTTACGACGC	0.546
CAAACTAGGTCCCGAAAGGTCAAAGTCGAATGAC	0.865
CGTCCACGGTCAGCAGGTCAGTGAAAGCGACGTG	-1.32
ATCGAAAGGTCGGAGGTGAGTATACCCACCCGAA	0.559
GCTTACGGGTCAAAGGTTATTGCATGAATAGAAT	2.94
ATTCGGAGGACAAAGGTCAGAGCTACGCCAGTGA	-0.48
GGTAGCAGGCCATTTGGGTCACTCAATGACGGGC	-0.507
GATACAGGGTCAGCTCGAGGCCAGAGTATGGAAA	-0.691
GCTTGTAGATCAAGGTTAAGATAGACTAAGCTAA	-0.396
ACTATTAGATGAGACGAGGGCAACCGATAGGTTG	1.11
AATACAGGGTCAACGTAGGCCAGAGTACGCACAG	1.2
GCATGTAGGTAATACAAGGTGAAAGTCCGATTGT	0.517
TCTATTAGTTGACGGGCAACCGACGAGTCCGTTT	0.317
GCTTTTAGATCAAGGTTAAGAAAGACTAAGCTAA	0.404
TCGAGTAGGTTACCAATGGGGCATTCTGCTTTCT	-0.867
CCTAGCGGGCCAGGGTCACTCAAGCATTTCGCTT	-1.58
GCTTGTAGATCAAGGATAAGAAAGACTAAGCTAA	-0.526
ATATGTAGGTTAAGGGTCATCCAGGTTGGTTCGC	2.04

Sequence	PBM binding z-score
ACAGACAGGTGAGTGAAGGTAACTCACCTGGACG	0.131
CGAACTAGGTCAGAACAGGTCAGTGAAGGATGAT	1.73
TCCATTAGTTGAAGGGCAACCGACGAGTCCGTTT	0.783
CCTAGTTCGTCAAGGTCACACACGCTATAGGTAC	1.24
CCTATTAGTTGACCACAAGGGCAACCGAAGCTCG	0.658
CCTATTAGTTGACCATAAGGGCAACCGCAGCTCG	0.299
TCTGCTAGGTCAGTTGGTAAGCTAACGAGCTGCC	0.0442
GCAGACAGGTGAAACGCAGGTAACTCAAGGTGGC	-0.299
CCTCGGAGGACAACAGGCGGTCAGAGCTGCCAGA	-1.37
TCTTGTAGATCAAAAGAGGTTAAGAAAGTGCGCT	0.122
CCTACTGGGCCAAAAAGGTCATTGAAGCCGATAA	-0.851
CAAACTAGGTCACGGAAGGTCAAAGTCGAATGAC	4.23
AGAATGAGGTTGTACGTAGATCAGGGAAGAAAGT	0.199
GTATCAAGGTGAATAGGTCGTTGATGAGTAGGCG	0.758
AGAACGAGGGCACGCTGAGATGATAGCAGAGTAG	0.133
AGTCAAAGTTCATCTAGATAACGTAAGATATGCT	1.73
CGAACTAGGTCAGAACAGGAGAGTGAAGGATGAT	1.4
CAAACTAGGTGACCGGAAGGTCAAAGTCCGCATG	3.33
ACAGACAGGTGAGTGAAGGAAACTCAGCTGGACG	-1.04
ATCCCAAGGTGATCGTGAGGTCGTTGATACTAAC	-0.0144
